Compound activity from PubChem BioAssay.
In the library only some 0.97% were active in any assay of this set; here they are far more common.
RPL19A TOR yeast = alters RPL19A-GFP fluorescence in TOR pathway yeast screen | percent response vs DMSO, % at 10 µM | AID 2025 | 330,000 compounds, 0.3% hits | S. cerevisiae RPL19A-GFP strain, flow cytometry, 3 h; hits give low values;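 active = percent response vs DMSO below 50%; inconclusive = fewer than 70 events counted for the yeast strain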;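 note: median channel GFP fluorescence of the barcoded RPL19A-GFP strain; ratio of sample median GFP to plate DMSO average so 100% = DMSO; lower means less RPL19A-GFP as with rapamycin TOR inhibition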
AGP1 TOR yeast = yeast TOR pathway AGP1-GFP modulation. S. cerevisiae AGP1-GFP multiplex flow cytometry, 3 h; GFP as percent of DMSO wells. GFP response vs DMSO, % at 10 µM. 320,000 compounds, 0.02% hits. AID 2066;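 active = GFP response relative to DMSO above a set limit, near screen average plus 3 SD, cut at about 150% in these data; inconclusive = fewer than 70 cells counted for the yeast strain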;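 note: median GFP channel fluorescence of the gated AGP1 strain per well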
LAP4-GFP MLPCN = modulators of TOR pathway LAP4-GFP in S. cerevisiae; S. cerevisiae LAP4-GFP multiplex, flow cytometry GFP, 3 h; median GFP as percent of DMSO wells; AID 2023; 320,000 compounds, 0.34% hits; GFP response vs DMSO, % at 10 µM;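 active = GFP response vs DMSO above a set limit, about the screen mean plus 3 SD, cut at about 150% in these data; inconclusive = under 70 cell events counted for the yeast strain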
CIT2-GFP yeast = yeast TOR pathway CIT2-GFP modulation; S. cerevisiae CIT2-GFP strain, flow cytometry, 3 h; 100 means same as DMSO wells; GFP response vs DMSO, % at 10 µM; 320,000 compounds, 0.065% hits;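 active = GFP response relative to DMSO above a set limit, near the screen mean plus 3 SD, cut at about 150% in these data; inconclusive = Fewer than 70 cells measured for a yeast strain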;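 note: ratio of well median GFP fluorescence to mean of DMSO wells on the plate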
GASC-1 inh = inhibitors of human GASC-1 (JMJD2C) demethylase; Q9H3R0; 330,000 compounds, 0.069% hits; AID 2099; inhibition, % at 2.35 µM; GST-JMJD2C(1-420) H3K9me3 demethylation, DELFIA europium;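 active = more than half of a compound's replicate wells show inhibition beyond 50%, single wells judged on their own value; inconclusive = some, but no more than half, of replicates pass 50% inhibition; inactive = no replicate passes 50% inhibition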;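 note: signal counts dimethyl H3K9 product captured on neutravidin plate; 0% = median of DMSO wells and 100% = 0.3 times that DMSO median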
Target sequence (Q9H3R0 1-420 limits assumed): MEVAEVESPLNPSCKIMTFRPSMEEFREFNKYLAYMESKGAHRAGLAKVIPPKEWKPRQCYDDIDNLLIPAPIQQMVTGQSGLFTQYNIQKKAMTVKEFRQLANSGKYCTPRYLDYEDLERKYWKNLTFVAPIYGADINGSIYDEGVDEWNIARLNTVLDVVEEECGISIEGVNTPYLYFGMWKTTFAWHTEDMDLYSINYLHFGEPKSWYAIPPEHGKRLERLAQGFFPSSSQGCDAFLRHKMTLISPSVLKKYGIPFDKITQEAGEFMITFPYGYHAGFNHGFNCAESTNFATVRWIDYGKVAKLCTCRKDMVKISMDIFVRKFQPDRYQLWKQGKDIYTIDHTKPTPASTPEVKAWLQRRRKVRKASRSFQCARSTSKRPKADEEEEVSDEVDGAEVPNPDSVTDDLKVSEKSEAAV
MEP2-GFP yeast = yeast TOR pathway MEP2-GFP modulation; S. cerevisiae MEP2-GFP strain, flow cytometry GFP, 3 h; 100% = DMSO control level; GFP response vs DMSO, % at 10 µM; 330,000 compounds, 0.51% hits;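 active = GFP response versus DMSO above a set limit, roughly screen mean plus 3 SD, cut at about 180% in these data; inconclusive = fewer than 70 cells counted for a yeast strain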;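 note: median GFP fluorescence of the barcode-gated MEP2-GFP cells per well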
Starred values were filed as active, the others as inactive; u = inconclusive; x = not tested or not shown; + = active, no number; [ ] = another dose, or the depositor's remark.

SMILES | RPL19A TOR yeast | AGP1 TOR yeast | LAP4-GFP MLPCN | CIT2-GFP yeast | GASC-1 inh | MEP2-GFP yeast
COc1ccc(N(CC2CO2)S(=O)(=O)c2ccc(C)cc2)cc1 (centres undefined) | 100 | 94 | 85 | 91 | -7 | 98
COc1ccccc1NC(=O)CN(Cc1ccco1)C(=O)c1cncc(Br)c1 | 49*[may fluoresce violet] | 20 | 87 | u | -4 | 364*[may fluoresce violet]
COC(=O)C(C)Sc1nc2c(cnn2-c2ccc(Cl)cc2)c(=O)[nH]1 (centres undefined) | 107 | 101 | 101 | 104 | -6 | 103
N#Cc1ccsc1NC(=O)COC(=O)C1=NNC(=O)CC1 | 96 | 95 | 95 | 95 | 8 | 97
Cc1ccc(C(=O)N/C(=C\c2ccc(-c3ccccc3[N+](=O)[O-])o2)C(=O)NCCCN2CCOCC2)cc1 | 13*[may fluoresce violet] | u | 66 | u | -2 | 148
CC1=C(C(=O)OCc2ccccc2)C(c2cccc(F)c2)NC(=O)N1 (centres undefined) | 104 | 96 | 92 | 103 | 1 | 113
CC1CN(c2nnnn2-c2ccccc2)CC(C)O1 (centres undefined) | 78 | 29 | 95 | 112 | 3 | 188*
N#Cc1cc2c(=O)n3ccccc3nc2n(CCCN2CCOCC2)c1=O | 47*[may fluoresce violet] | 73 | 96 | u | -3 | 241*[may fluoresce violet]
N#CCCN(C(=O)c1ccc2c(=O)n3c(nc2c1)CCCCC3)c1ccccc1 | 101 | 100 | 97 | 103 | -2 | 101
COc1ccc(/C(C)=N/NC(=O)c2nc(C)cc(C)n2)cc1 | 40*[may fluoresce violet] | x | 95 | u | 12 | 670*[may fluoresce violet]
Cc1cc(=O)oc2c(C(=O)/C=C/c3ccccc3)c(O)ccc12 | 91 | 89 | 98 | 83 | -8 | 90
Cc1cc(=O)oc2c(C(=O)/C=C\c3cccs3)c(O)ccc12 | 104 | 96 | 152* | 93 | -3 | 92
Cc1cc(-c2csc(NC(=O)c3cc4ccccc4o3)n2)c(C)n1C | 91 | 98 | 99 | 86 | 0 | 91
O=C(CSc1ccc(Cl)cc1)NNC(=O)c1ccco1 | 99 | 114 | u | u | -8 | 98
N=c1c(C(=O)NCc2ccc3c(c2)OCO3)cc2c(=O)n3ccccc3nc2n1CC1CCCO1 (centres undefined) | 97 | 96 | 92 | 102 | 1 | 101
CCc1ccc(NS(=O)(=O)c2c(C(=O)N3CCCCCC3)c(C)n(C)c2C)cc1 | 105 | 96 | 81 | 101 | -5 | 107
CCCC(C)c1nc(C(N)=O)c2[nH]c(=O)n(-c3ccc(OC)cc3OC)c2n1 (centres undefined) | 103 | 105 | 107 | 106 | 8 | 109
O=C(C1CCN(S(=O)(=O)c2ccccc2)CC1)N1CCN(c2ccccc2)CC1 | 108 | 101 | 78 | 118 | 3 | 94
COc1ccc(NC(=O)Cc2ccsc2)cc1S(=O)(=O)N1CCOCC1 | 96 | 98 | 95 | 99 | 18 | 91
COc1ccc(O)c(/C=N/NC(=O)CCC(=O)Nc2ccc(F)cc2)c1 | 100 | 92 | 89 | 97 | 3 | 102
CCOc1cccc(-c2c(C(=O)N/N=C/c3ccoc3)nnn2-c2nonc2N)c1 | 94 | 106 | 108 | 99 | 1 | 103
COc1ccccc1CNS(=O)(=O)c1ccc2c(c1)NC(=O)CO2 | u | u | u | 101 | -13 | u
O=c1c2c(-c3cccs3)csc2ncn1/N=C/c1ccccn1 | 82 | 100 | 156* | 83 | 5 | 91
CN1CCC(OC(=O)c2ccco2)CC1 | 102 | 105 | 104 | 104 | 1 | 97
Cc1cccn2c(=O)c3cc(C(=O)NCc4ccco4)c(=N)n(CCOCCO)c3nc12 | 35*[may fluoresce violet] | u | 102 | u | 4 | 239*[may fluoresce violet]
SMILES | RPL19A TOR yeast | AGP1 TOR yeast | LAP4-GFP MLPCN | CIT2-GFP yeast | GASC-1 inh | MEP2-GFP yeast
CN1CCc2c(sc(/N=C/c3c[nH]c4ccccc34)c2C(N)=O)C1 | 69 | x | x | x | -25 | 576*[may fluoresce violet]
CC/C(C)=N/Nc1nc2c(c(=O)[nH]c(=O)n2C)n1CCc1ccccc1 | 53 | u | 96 | u | 4 | 242*[may fluoresce violet]
Cn1c(N)c(C(=O)COC(=O)Cc2cccc(C(F)(F)F)c2)c(=O)n(C)c1=O | 98 | 96 | 94 | 92 | 2 | 98
O=C(NC(=S)NCCN1CCOCC1)c1cccc(Cl)c1 | 24*[may fluoresce violet] | u | 109 | u | 12 | 218*[may fluoresce violet]
O=C(NCc1nnc(SCC(=O)N2CCN(c3ccccc3)CC2)o1)c1c(F)cccc1F | 102 | 104 | 109 | 105 | 22 | 107
COc1ccc(NC(=O)Cn2nnc(C(=O)NCc3ccco3)c2N)cc1 | 22*[may fluoresce violet] | u | 80 | u | 5 | 134
O=C(NC1=NCCS1)c1cccc2ccccc12 | 100 | 75 | 93 | 116 | 4 | 91
COc1ccc(N2CCN(C(=O)C3CCN(S(=O)(=O)c4ccccc4)CC3)CC2)cc1 | 270 | 249*[may fluoresce green] | +[may fluoresce green] | 896*[may fluoresce green] | -1 | +[may fluoresce green]
CC1CCCN(S(=O)(=O)c2ccc(NC(=O)CN3C(=O)NC(C)(c4ccccc4)C3=O)cc2)C1 (centres undefined) | 97 | 105 | 106 | 94 | -4 | 95
Cc1nn(Cc2c(Cl)cccc2Cl)c(C)c1NC(=O)c1sc2ccccc2c1Cl | 92 | 102 | 120 | 86 | 27 | 192*
COc1ccc(N(CC(=O)NCc2ccc(F)cc2)C(=O)CCC(=O)Nc2ccccn2)cc1 | 94 | 89 | 90 | 94 | -10 | 92
CCN(CC)CCNC(=O)Cn1c(-c2ccccn2)nc2ccccc21 | 99 | 103 | 144 | 128 | 7 | 180*
Cc1noc(/C=C/N(C)C)c1S(=O)(=O)N1CCCC(C(=O)Nc2ccc(F)cc2F)C1 (centres undefined) | 103 | 105 | 97 | 106 | 2 | 108
O=C(O)c1cc(-c2c[nH]c3ccccc23)nc2cc3ccccc3cc12 | 23*[may fluoresce violet] | u | 69 | u | 4 | 636*[may fluoresce violet]
COc1ccc(NC(=O)CCN2CCN(S(=O)(=O)c3cc(Cl)ccc3OC)CC2)cc1 | x | 38 | 101 | 111 | -8 | 178*
CCCCNC(=O)n1c(SC)nc2ccccc21 | 53 | 12 | 119 | u | -7 | 379*[may fluoresce violet]
O=C(/C=C/c1ccc(-c2ccccc2[N+](=O)[O-])o1)c1ccc(Br)cc1 | 99 | 93 | 162* | 93 | 182 | 98
N#C/C(=C\c1ccc([N+](=O)[O-])o1)C(=O)Nc1ccc(F)cc1 | 114 | 43 | 323*[may fluoresce violet] | u | 1 | 823*[may fluoresce violet]
CCOC(=O)c1c(NC(=O)C2CCCO2)sc2c1CCC2 (centres undefined) | 101 | 100 | 110 | 101 | 52* | 109
COc1ccccc1N1CCN(CC(O)c2ccccc2)CC1 (centres undefined) | 46*[may fluoresce violet] | u | 79 | u | 0 | 290*[may fluoresce violet]
CCOc1ccc(CCNC(=O)COC(=O)c2nc(Cl)ccc2Cl)cc1OCC | 102 | 113 | 115 | 94 | 4 | 103
